Assay outcomes from PubChem BioAssay.
TDP1 cell noCPT – qHTS for Inhibitors of human tyrosyl-DNA phosphodiesterase 1 (TDP1): qHTS in cells in absence of CPT. Potency, µM (highest dose often 46.2 µM), inactives show at the highest dose activity change, negative = growth inhibition, hits mostly inhibitors. AID 686978, 2013. DT40 Tdp1-/- hTDP1 cells, no CPT, ATP luminescence, 48 h. hit rate 15% among 420,000; also: potency is read from the fitted curve at half-maximal effect; % is scaled to controls: 0 for no effect and ±100 for the full control effect; nearly all actives have a fitted effect of over 55% in size
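Compound effects on proliferation are scored in DT40 Tdp1-/-;hTDP1 cells in the absence of CPT. ATP levels (CellTiter-Glo luminescence) are recorded after a ≥48 hr, 37 °C incubation.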
IL-1B inflam inh – blocks inflammasome-driven IL-1 beta release; THP-1 LPS/ATP IL-1B secretion, AlphaLISA, 16 h; stronger effect = lower value; activity change, % at 57.5 µM; hit rate 4.7% among 360,000; in the data active = activity change below about -50%; inconclusive = mostly about -30% to -49%; also: % is scaled to controls: 0 for no effect and ±100 for the full control effect
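THP-1 cells pretreated 1 hr with compounds (up to 57.5 uM final), then stimulated with LPS (250 ng/mL final) plus ATP (1.25 mM final); secreted IL-1B measured by AlphaLISA after 16 hr, decreased signal indicating inhibition.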
TDP1 inh – inhibitors of human tyrosyl-DNA phosphodiesterase TDP1 | recombinant TDP1, AlphaScreen DNA substrate cleavage | Q9NUW8 | hit rate 0.28% among 350,000 | Potency, µM (series often up to 130 µM), for the others: at the highest dose activity change, negative = inhibition, most hits filed as inhibitors; also: potency is read from the fitted curve at half-maximal effect; % is scaled to controls: 0 for no effect and ±100 for the full control effect; nearly all actives have a fitted effect of over 40% in size
Target sequence (Q9NUW8 whole entry, looked up): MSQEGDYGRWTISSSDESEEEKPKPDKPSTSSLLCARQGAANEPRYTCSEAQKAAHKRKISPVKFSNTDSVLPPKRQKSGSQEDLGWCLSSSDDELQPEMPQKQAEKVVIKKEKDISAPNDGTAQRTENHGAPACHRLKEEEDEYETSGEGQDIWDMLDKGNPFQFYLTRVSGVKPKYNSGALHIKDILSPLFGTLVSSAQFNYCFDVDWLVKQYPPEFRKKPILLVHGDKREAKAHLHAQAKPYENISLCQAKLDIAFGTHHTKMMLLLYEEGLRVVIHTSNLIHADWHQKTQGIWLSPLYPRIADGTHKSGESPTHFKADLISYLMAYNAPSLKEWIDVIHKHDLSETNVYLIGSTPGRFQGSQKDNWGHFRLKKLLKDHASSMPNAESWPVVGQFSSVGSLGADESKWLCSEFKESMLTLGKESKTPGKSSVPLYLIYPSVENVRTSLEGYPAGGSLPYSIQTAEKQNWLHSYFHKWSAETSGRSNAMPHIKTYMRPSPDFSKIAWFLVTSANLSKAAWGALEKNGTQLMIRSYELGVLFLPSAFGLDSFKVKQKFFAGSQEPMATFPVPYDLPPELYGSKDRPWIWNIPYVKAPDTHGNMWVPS
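Recombinant human Tdp1 (E. coli-expressed, 1 nM final) preincubated with compounds 15 min at room temperature, then 5'-biotin/3'-phosphotyrosine-FITC DNA substrate (15 nM final) added for 5 min. AlphaScreen beads (10 ug/ml final) added 10 min; cleavage lowers signal.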
TDP1 cell CPT – growth inhibition of DT40 Tdp1-/-;hTDP1 cells with camptothecin (screen for TDP1 inhibitors); chicken DT40 Tdp1-/-;hTDP1 cells + 20 nM CPT, ATP luminescence, 48 h; hit rate 12% among 420,000; AID 686979; Potency, µM (titrated, usually from 46.2 µM), for inactives: at the highest dose activity change, negative = growth inhibition, hits mostly inhibitors; also: potency is read from the fitted curve at half-maximal effect; % is scaled to controls: 0 for no effect and ±100 for the full control effect; nearly all actives have a fitted effect of over 55% in size
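Chicken DT40 Tdp1-/- cells stably complemented with human TDP1 were seeded at 400 cells/well in medium containing 20 nM camptothecin, exposed to pin-transferred compounds, and grown at 37 °C for at least 48 hr. Viability was read as ATP luminescence.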
TGFb inhibitor – inhibitors of TGF-b signaling. AID 588855. Potency, µM (doses to about 46.1 µM), inactives show at the highest dose activity, negative = inhibition, most hits filed as inhibitors. hit rate 1.2% among 410,000. HepG2 CAGA-GFP TGF-b/SMAD3 reporter, GFP fluorescence, 18 h; TGF-beta stimulated, 500 pg/mL final; also: potency is read from the fitted curve at half-maximal effect; % is scaled to controls: 0 for no effect and ±100 for the full control effect; nearly all actives have a fitted effect of over 65% in size
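Inhibition was scored as loss of TGF-beta-induced (500 pg/mL final, 18 hours, 37 degrees C) GFP in HEPG2 cells carrying a CAGA-GFP reporter, in DMEM with 1% FBS. Well GFP was summed per cell; Activity was normalised to unstimulated and stimulated DMSO wells, then concentration-response fitting.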
HepG2 tox – counter-screen for TGF-b inhibitors: cytotoxicity in HepG2 cells | Potency, µM (doses to about 46.1 µM), for inactives: at the highest dose activity change, negative = cytotoxicity, actives largely listed as cytotoxic | hit rate 0.76% among 410,000 | AID 588856 | HepG2 CAGA-GFP viability, ATP luminescence, 18 h; also: potency is read from the fitted curve at half-maximal effect
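CellTiter-Glo luminescence gave cytotoxicity after 18 hours at 37 degrees C. The cells were HepG2 CAGA-GFP in 1% FBS DMEM, stimulated with 500 pg/mL TGF-beta after compound addition. %Activity was normalised to no-cell wells (complete cell-killing) and DMSO (no toxicity), and curves were fitted and classified.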
* = called active by the depositor; i = inactive; ? = inconclusive; nt = not tested or not shown; [ ] = remark or other dose. Sampled rows, rich in hits. Any-hit rate of the full collection: about 19%. Unless noted, calls follow the shape of the dose curve; as a rule, active = well fitted curve in the direction sought with a large enough effect; inconclusive = small, poorly fitted or top-dose-only effect, or another doubt; inactive = no such curve, though single readings can be large; an effect the other way counts as inactive or inconclusive.

SMILES	TDP1 cell noCPT	IL-1B inflam inh	TDP1 inh	TDP1 cell CPT	TGFb inhibitor	HepG2 tox
CCOC(=O)C1CCCN(c2ncnc3c2nnn3C)C1 (centres undefined)	-22.7%	nt	-7.8%	-21.0%	18.0%	-12.8%
O=S(=O)(Cc1ccccc1)Nc1ccccc1	4.3%	-1.1	nt	6.8%	-16.6%	-23.3%
COc1cc(CNC(=O)Nc2nc(C(N)Cc3ccc(Cl)cc3)cs2)cc(OC)c1OC (centres undefined)	18.4µM*	-74.1*	nt	?	?	17.8µM*
CC1(OC(=O)CCc2ccccc2)C(=O)C=C2C=C(c3ccc(C#N)cc3)N(CCN3CCOCC3)C=C2C1=O (centres undefined)	-2.2%	28.8	-1.4%[12.3 µM]	-3.6%	-1.4%	-27.0%
O=C(CSCc1ccccc1Br)N/N=C/c1ccccc1C(=O)O	2.5%	12.0	2.7%	7.2%	-2.3%	7.3%
O=C(CN1C(=O)NC2(CCOc3ccccc32)C1=O)c1ccc(F)cc1 (centres undefined)	-8.4%	20.9	-0.1%	4.1%	0.0%	2.1%
Cc1nc(-c2ccc(F)cc2)c(CC(=O)N2CCN(S(=O)(=O)c3cccc([N+](=O)[O-])c3)CC2)s1	?	-25.7	3.5%	?	1.8%	-18.9%
COc1ccc(NC(=O)Nc2cccc3c2O[C@H](CN(C)C(=O)Nc2ccc(C(F)(F)F)cc2)[C@@H](C)CN([C@H](C)CO)C3=O)cc1	16.4µM*	-16.7	0.4%	25.9µM*	?	-4.8%
O=C(CCl)NC1(C(F)(F)F)C(=O)Nc2c1c(=O)[nH]c(=O)n2-c1ccccc1 (centres undefined)	-9.9%	15.0	6.8%	-3.1%	-8.2%	7.1%
Cc1ccc(C2=NOC(=O)/C2=C\C=C\c2ccccc2)cc1	4.61µM*	-95.7*	5.8%	4.61µM*	?	8.9%
CCOc1ccc(-n2c(COc3ccc(C)cc3)nnc2SCC(N)=O)cc1	-13.6%	-6.9	6.3%	-14.1%	10.9%	-15.5%
Cc1cc(C)c(C2=Nn3c(C)nnc3SC2C)cc1C (centres undefined)	11.6µM*	26.2	13.4%[0.0935 µM]	18.4µM*	-3.9%	-2.0%
Cc1[nH]c2ccccc2c1CN1CCC(CO)(Cc2ccccc2)CC1	?	-15.7	9.9%	13µM*	-14.3%	-30.1%
O=C(NCc1cccnc1)c1cnn(-c2ncc3c(n2)-c2ccccc2CCC3)c1C1CC1	?	nt	nt	-16.3%[9.04 µM]	nt	nt
CC(=O)Nc1ccc(NC(=O)C2CCCN2S(=O)(=O)c2ccc3c(c2)CCCC(=O)N3)cc1 (centres undefined)	-1.0%	nt	0.0%	-12.2%	11.9%	2.3%
CCOC(=O)C(/C=C(\C#N)C(=O)OCC)=C(/N)N1CCN(c2ccc(Cl)cc2)CC1	16.4µM*	-8.0	2.3%	-14.6%	-14.6%	5.5%
CCCCCc1cc(O)c2c(C)cc(=O)oc2c1	16.4µM*	-25.2	-8.2%	23.1µM*	-26.7%	-51.2%
CCOc1ccc(OCC(=O)Nc2ccc(N3CCCCC3)cc2)cc1	-9.9%	-3.8	3.7%	-2.3%	-4.8%	-18.2%
COC(=O)[C@@H]1CCCN1C(=O)c1c(OC)cc(=O)n2c1CCN(Cc1ccc(C)o1)CC2	-13.5%	nt	nt	4.5%	nt	nt
COc1ccc(-c2noc(-c3ccccc3C(=O)Nc3cccc(OC)c3)n2)cc1	16.4µM*	-8.8	6.7%	?	-2.5%	-0.4%
Cc1cc(-c2nn(-c3ccccc3F)cc2CNCCc2cnccn2)c(C)s1	-28.3%	-62.5*	6.0%	?	-14.4%	-18.9%
COc1cc(/C=N/NC(=O)CCN2CCCCC2)ccc1O	-14.9%	7.9	5.4%	14.4%	-25.7%	-13.1%
Cc1cc(OC(F)F)ccc1NC(=O)Nc1ccc([N+](=O)[O-])cc1	18.4µM*	?	1.8%	14.6µM*	?	-63.1%
O=C(NC1CCCC1)c1cc(COc2ccc3ncccc3c2)on1	2.06µM*	-5.6	4.8%	3.66µM*	-21.7%	-13.8%
CC(C)(C)c1ccccc1NC(=O)c1cnn2c(C(F)F)cc(-c3ccccc3)nc12	-22.9%	nt	-2.1%	-23.8%	6.0%	-1.0%
SMILES	TDP1 cell noCPT	IL-1B inflam inh	TDP1 inh	TDP1 cell CPT	TGFb inhibitor	HepG2 tox
C=CCNC(=S)Nc1sc2c(c1C(N)=O)CCCC2	?	-26.5	nt	?	-23.2%	11.2µM*
CCN1CCN(c2ncc(C(=O)N3CCN(c4ccccc4OC)CC3)c3ccccc23)CC1	?	-3.0	nt	-23.3%	14.6%	1.8%
CCOc1ccc(-c2csc(NNC3=NCCCCC3)n2)cc1	20.6µM*	-102.5*	9.5%	10.3µM*	-4.8%	-8.7%
COc1ccc(NC(=O)C2CCN(c3nc(C)nc4c3CCC4)CC2)cc1	16.4µM*	?	2.9%	11.6µM*	-12.6%	-37.4%
CN(CCc1cn[nH]c1)Cc1nc(Cc2ccccc2)no1	9.2%	-53.6*	-2.8%	14.2%	1.6%	1.5%
CCN(CC)C(=O)c1sc(NC(=O)C(C)Sc2nc(-c3ccccc3)cc(C(F)(F)F)n2)c(C(=O)OC)c1C (centres undefined)	7.31µM*	nt	-3.2%	7.31µM*	0.0%	-24.8%
Cc1ccccc1NNC(=O)C(=O)NNc1ccccc1C	-16.1%	26.6	nt	-1.8%	-28.6%	-20.9%
O=C(Nc1cc(C(=O)Nc2ccc(S(=O)(=O)O)cc2S(=O)(=O)O)cc(C(=O)Nc2ccc(S(=O)(=O)O)cc2S(=O)(=O)O)c1)Nc1cc(C(=O)Nc2ccc(S(=O)(=O)O)cc2S(=O)(=O)O)cc(C(=O)Nc2ccc(S(=O)(=O)O)cc2S(=O)(=O)O)c1	-21.5%	nt	5.01µM*	?	-6.3%	3.0%
CCC(=O)Nc1ccc(C(=O)CSc2nnc(-c3ccc(NS(=O)(=O)CC)cc3)o2)cc1OC	1.16µM*	3.0	nt	1.64µM*	5.6%	9.8%
CCSc1nc2c([nH]c3ccccc32)c(=O)n1C	-21.9%	40.6	0.0%	-4.3%	-0.2%	-32.8%
COc1ccc(/C=N/NC(=O)c2nc(Cl)c(Cl)c(N)c2Cl)cc1COc1ccccc1F	?	41.3	-3.9%	23.1µM*	-1.0%	-16.8%
COc1cc2c(cc1NC(=O)COC(=O)[C@@H](NC(=O)c1ccccc1F)C(C)C)oc1ccccc12	20.6µM*	0.0	-2.6%	?	-30.3%	-21.9%
CCNC(=O)Cc1c(OC)ccc2cc(Br)ccc12	-6.0%	4.8	4.3%	4.5%	-10.6%	-10.4%
